The supplement of paper PMC8975748
Structures can show the parent of a compound that is named as a salt.

tested on: Saccharomyces cerevisiae BY4741 SeMeCo community; experiment: z-score of subpopulation abundance vs DMSO median, subpopulation auxotrophic for HM; higher = larger share of this subpopulation than in DMSO controls; settings: 10 µM; 24 h; SM minimal medium; subpopulation (auxotrophy): HM
Protocol: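 Fluorescent four-plasmid SeMeCo (self-establishing metabolically cooperating S. cerevisiae BY4741 community; plasmids pH-mRuby2, pL-mWasabi, pU-eCFP, pM-TagRFP657) was grown 24 h in minimal SM medium with each Selleck FDA-approved drug at 10 µM in 384-well plates. Cells were fixed and imaged by high-content confocal microscopy. For each auxotrophic subpopulation (and the prototroph), a z-score gives the deviation from the DMSO vehicle-control population median.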

Structure (SMILES) | z-score of subpopulation abundance
C[N+]1(C)[C@@H]2CC[C@H]1C[C@@H](OC(=O)C(O)c1ccccc1)C2 (stereo not given in full) [Homatropine Methylbromide] | -0.7
CN1CCc2cc3c(cc2C(=O)Cc2ccc4c(c2C1)OCO4)OCO3 [Protopine] | -0.3
CN(C)CCC=C1c2ccccc2CCc2ccccc21 [Amitriptyline HCl] | -0.99
COc1ccnc(C[S+]([O-])c2nc3cc(-n4cccc4)ccc3[nH]2)c1C (stereo not given) [Ilaprazole sodium] | 1.14
O=C(O)c1cc(=O)c2c(OCC(O)COc3cccc4oc(C(=O)O)cc(=O)c34)cccc2o1 [Disodium Cromoglycate] | -0.13
CC[C@@H]([C@H](C)O)n1ncn(-c2ccc(N3CCN(c4ccc(OC[C@@H]5CO[C@@](Cn6cncn6)(c6ccc(F)cc6F)C5)cc4)CC3)cc2)c1=O [Posaconazole] | 11.5
COc1ccc2[nH]c([S+]([O-])Cc3ncc(C)c(OC)c3C)nc2c1 (stereo not given) [Omeprazole] | 0.37
Cc1cc(C)nc(NS(=O)(=O)c2ccc(N)cc2)n1 [Sulfamethazine Sodium Salt] | -0.79
COc1cc(N)c(Cl)cc1C(=O)NC1CCN(CCCOc2ccc(F)cc2)CC1OC (stereo not given) [Cisapride] | -1.22
Fc1ccc([C@@H]2CCNC[C@H]2COc2ccc3c(c2)OCO3)cc1 [Paroxetine mesylate] | -0.77
O=C(O)Cc1ccccc1Nc1c(Cl)cccc1Cl [Diclofenac Sodium] | -0.3
CCCc1cc(C(N)=S)ccn1 [Protionamide] | 0.36
O=C(CCCN1CCN(c2ccccn2)CC1)c1ccc(F)cc1 [Azaperone] | -0.63
O=C(O)CCC(=O)OC[C@@H](NC(=O)C(Cl)Cl)[C@H](O)c1ccc([N+](=O)[O-])cc1 [Chloramphenicol sodium succinate] | 0.94
Cc1nc(NC(=O)N2CCC[C@H]2C(N)=O)sc1-c1ccnc(C(C)(C)C(F)(F)F)c1 [Alpelisib (BYL719)] | 0.31
CN(C)CCOc1ccc(/C(=C(/CCCl)c2ccccc2)c2ccccc2)cc1 [Toremifene Citrate] | 0.66
CN(CCN1CCC(OC(=O)Nc2ccccc2-c2ccccc2)CC1)C(=O)c1ccc(CN2CCC(C(N)=O)CC2)cc1 [Revefenacin] | 0.49
COc1c(N2CCNC(C)C2)c(F)cc2c(=O)c(C(=O)O)cn(C3CC3)c12 (stereo not given) [Gatifloxacin] | -0.89
Cc1ccc(C(=O)C(C)CN2CCCCC2)cc1 (stereo not given) [Tolperisone HCl] | -0.34
CCCCCCCN(CC)CCCC(O)c1ccc(NS(C)(=O)=O)cc1 (stereo not given) [Ibutilide Fumarate] | 0.11

Structure (SMILES) | z-score of subpopulation abundance
CCN(CC)C(=O)C1(c2ccccc2)CC1CN (stereo not given) [Milnacipran HCl] | -0.8
CN(C)CCN1C(=O)c2cccc3cc(N)cc(c23)C1=O [Amonafide] | -0.01
COCCCN1CCC(NC(=O)c2cc(Cl)c(N)c3c2OCC3)CC1 [Prucalopride] | 0.24
O=C1OC(CN2CCOCC2)CN1/N=C/c1ccc([N+](=O)[O-])o1 (stereo not given) [Furaltadone HCl] | 0.11
CCCCOc1cc(C(=O)NCCN(CC)CC)c2ccccc2n1 [Dibucaine HCl] | -0.88
C=C[C@H]1CN2CC[C@H]1C[C@@H]2[C@@H](O)c1ccnc2ccc(OC)cc12 [Quinidine sulfate] | 1.23
CCCN1CCCC[C@H]1C(=O)Nc1c(C)cccc1C [Ropivacaine HCl] | -0.41
CCOc1ccc2ccccc2c1C(=O)N[C@@H]1C(=O)N2[C@@H]1SC(C)(C)[C@@H]2C(=O)O [Nafcillin Sodium] | 0.22
NCCc1ccc(O)c(O)c1 [Dopamine HCl] | -0.38
CCN(CC)CC#CCOC(=O)C(O)(c1ccccc1)C1CCCCC1 (stereo not given) [Oxybutynin chloride] | 0.06
CCc1nc(N)nc(N)c1-c1ccc(Cl)cc1 [Pyrimethamine] | -0.27
COc1ccc2[nH]c([S+]([O-])Cc3ncc(C)c(OC)c3C)nc2c1 (stereo not given) [Omeprazole Sodium] | -0.21
Nc1ccc(S(=O)(=O)c2ccc(N)cc2)cc1 [Dapson] | 0.93
C[C@@H]1O[C@@H]1P(=O)(O)O [Fosfomycin Disodium] | -0.52
CCn1cc(C(=O)O)c(=O)c2cc(F)c(N3CCNCC3)nc21 [Enoxacin Sesquihydrate] | 0.03
C[C@]12CC[C@@H]3c4ccc(O)cc4CC[C@H]3[C@@H]1CC[C@@H]2OC(=O)CCC1CCCC1 [Estradiol Cypionate] | -0.34
CC1(C)S[C@@H]2[C@H](NC(=O)[C@H](NC(=O)N3CCN(S(C)(=O)=O)C3=O)c3ccccc3)C(=O)N2[C@H]1C(=O)O [Mezlocillin Sodium] | -0.71
CCN1CCN(C(=O)N[C@@H](C(=O)N[C@@H]2C(=O)N3C(C(=O)O)=C(CSc4nnnn4C)CS[C@H]23)c2ccc(O)cc2)C(=O)C1=O [Cefoperazone] | 0.3
Cc1cc(C)nc(NS(=O)(=O)c2ccc(N)cc2)n1 [Sulfamethazine] | 0.43
O=C(c1ccccc1)c1ccc2n1CCC2C(=O)O (stereo not given) [Ketorolac] | -0.76
